# Among all 330,000 compounds or so, about 10,000 (3%) were called active. This is one part of a sample in which actives are shown more often than they occur.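 Rule for the calls: active = inhibition of at least 50% at 8 µM in the primary screen; inactive = the rest.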
# Target: Protein Mdm4 (Homo sapiens) + E3 ubiquitin-protein ligase Mdm2 (Homo sapiens) (UniProt O15151+Q00987)
# Test: disruptors of Mdm2/MdmX RING complex – cell-based, luminescence, split luciferase, SaOS-2, uHTS, primary screen (AID 485346)
# Conditions: SaOS-2 split-luciferase Mdm2/MdmX complementation, at 8 µM, stronger effect = higher value
# Chain of Protein Mdm4 (Homo sapiens) + E3 ubiquitin-protein ligase Mdm2 (Homo sapiens) (O15151 whole entry, looked up): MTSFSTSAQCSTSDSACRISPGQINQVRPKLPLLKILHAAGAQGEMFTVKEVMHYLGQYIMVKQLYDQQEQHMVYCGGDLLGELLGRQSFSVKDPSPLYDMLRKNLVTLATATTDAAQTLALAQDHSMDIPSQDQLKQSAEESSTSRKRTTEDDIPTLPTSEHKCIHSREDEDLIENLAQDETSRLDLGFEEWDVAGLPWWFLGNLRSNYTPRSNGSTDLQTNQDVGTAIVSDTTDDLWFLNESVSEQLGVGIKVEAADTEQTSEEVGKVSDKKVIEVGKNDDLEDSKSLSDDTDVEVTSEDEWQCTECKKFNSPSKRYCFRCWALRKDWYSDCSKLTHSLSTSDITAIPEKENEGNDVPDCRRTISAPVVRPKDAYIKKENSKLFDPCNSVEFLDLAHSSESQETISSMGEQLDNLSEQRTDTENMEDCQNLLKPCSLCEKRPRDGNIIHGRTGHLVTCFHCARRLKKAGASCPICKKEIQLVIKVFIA
# Chain of Protein Mdm4 (Homo sapiens) + E3 ubiquitin-protein ligase Mdm2 (Homo sapiens) (Q00987 whole entry, looked up): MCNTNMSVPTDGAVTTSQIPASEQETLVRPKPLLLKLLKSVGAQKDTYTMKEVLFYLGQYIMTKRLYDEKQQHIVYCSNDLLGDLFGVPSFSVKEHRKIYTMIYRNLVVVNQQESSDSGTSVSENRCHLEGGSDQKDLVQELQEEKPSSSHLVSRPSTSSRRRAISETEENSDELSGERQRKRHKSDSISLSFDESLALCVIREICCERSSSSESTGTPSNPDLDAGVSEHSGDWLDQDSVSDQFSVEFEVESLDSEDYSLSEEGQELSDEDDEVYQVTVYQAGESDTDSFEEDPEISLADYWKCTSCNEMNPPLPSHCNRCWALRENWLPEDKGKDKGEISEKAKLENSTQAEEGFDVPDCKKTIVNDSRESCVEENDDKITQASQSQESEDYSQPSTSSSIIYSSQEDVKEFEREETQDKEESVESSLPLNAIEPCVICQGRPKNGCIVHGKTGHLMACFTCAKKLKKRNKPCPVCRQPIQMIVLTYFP
row,Compound,inhibition
1,Cc1ccc(S(=O)(=O)NCC(=O)N(CC(=O)NC2CCCCC2)Cc2ccco2)cc1,-4.29% (inactive)
2,COc1cc2c(cc1NC(=O)COC(=O)/C=C/c1ccccc1)oc1ccccc12,51.9% (active)
3,O=[N+]([O-])c1cccc2ncccc12,10.6% (inactive)
4,COc1cc(/C=C2/SC(=S)N(Cc3ccccc3)C2=O)cc(OC)c1O,11.8% (inactive)
5,O=C(c1ccc[nH]c1=S)N1CCN(S(=O)(=O)c2ccc(Br)cc2Cl)CC1,2.6% (inactive)
6,CC(=O)c1ccc(Oc2cc(C)nc(-n3nc(C)cc3C)n2)cc1,59.2% (active)
7,CC(=O)c1ccc(S(=O)(=O)N2CCC3(CC2)OCCO3)cc1,-6.56% (inactive)
8,NC(=O)Nc1ccc(C(=O)OCC(=O)NC2CCCc3ccccc32)cc1 (stereo not drawn),-3.47% (inactive)
9,Cc1ccc(Oc2nc(-c3ccccn3)nc3ccccc23)cc1,60.4% (active)
10,COc1ccc(N2CCN(CCNC(=O)Nc3cc(Cl)ccc3Cl)CC2)cc1,14.4% (inactive)
11,Cc1nc2c(C(=O)NCc3cccs3)cnn2c(C)c1Cc1ccc(F)cc1,5.96% (inactive)
12,Cc1nn(C)c(Cl)c1CN1CCC(n2nccc2NC(=O)C2CCCC2)CC1,12.6% (inactive)
13,CCOc1cc(CNCc2ccccn2)ccc1OCC(=O)NC(C)(C)C,-2.81% (inactive)
14,O=C(NC(=S)Nc1ccc2oc(=O)ccc2c1)c1ccc(-c2cccc(Cl)c2Cl)o1,80.7% (active)
15,CN(C(=O)c1cc2c(=O)n3ccccc3nc2s1)C1CCCCC1,-88.5% (inactive)
16,CCCCN1C(=O)/C(=C/C=C2/C=Cc3ccccc3N2CC)SC1=S,64.7% (active)
17,CC(=O)Nc1ccccc1NC(=O)c1cc(C)cc(C)c1,-1.21% (inactive)
18,COCCN(C(=O)CC1CCCCC1)c1c(N)n(CC(C)C)c(=O)[nH]c1=O,13.6% (inactive)
19,CC(C)c1ccc(-c2noc(C3CCCN(S(C)(=O)=O)C3)n2)cc1 (stereo not drawn),2.01% (inactive)
20,CC(C)CCN(C(=O)c1csnn1)C(C(=O)NC1CCCC1)c1ccccc1 (stereo not drawn),1.25% (inactive)
21,COc1ccc(CNC(=O)CN(C(=O)c2csnn2)c2cnc3ccccc3c2)cc1,12.6% (inactive)
22,COc1cc2c(cc1NC(=O)CN1CCN(S(=O)(=O)c3ccc(F)cc3)CC1)oc1ccccc12,49.9% (inactive)
23,C/C(=N\NC(=O)OC(C)(C)C)c1ccc[nH]1,-29.2% (inactive)
24,COc1ccc(CCNC(=O)COC(=O)c2cnc(Cl)c(Cl)c2)cc1,-24.9% (inactive)
25,Cc1[nH]c(C)c(S(=O)(=O)N2CCN(c3cccc(C(F)(F)F)c3)CC2)c1C(=O)N1CCCCC1,76.3% (active)
26,COc1ccc(-c2nnc(SCC(=O)c3ccc4c(c3)OCCO4)o2)cc1,17.3% (inactive)
27,COc1ccc(Br)cc1C(=O)NC(=S)Nc1cc(-c2nc3ccccc3[nH]2)ccc1C,81.4% (active)

row,Compound,inhibition
1,Cc1ccc(-c2csc(NC3OC(=O)c4ccccc43)n2)cc1 (stereo not drawn),63.6% (active)
2,Cc1ccc(OCCNC(=O)CN2C(=O)NC3(CCCC3)C2=O)cc1,15.5% (inactive)
3,CC1(C(=O)N/N=C/c2cc3c(cc2Br)OCO3)CC1(Br)Br (stereo not drawn),31.2% (inactive)
4,CCC(C)C(N=C1NS(=O)(=O)c2ccccc21)C(=O)N1CCC(C)CC1 (stereo not drawn),11.7% (inactive)
5,CN(C)c1ccc(-n2cccc2/C=N/n2cnnc2)cc1,18.3% (inactive)
6,CC(=O)NCC(=O)NC1CCCc2c1cnn2-c1ccccc1F (stereo not drawn),-11.2% (inactive)
7,Cc1ccccc1CNC(=O)CCC(=O)N1Cc2ccccc2Oc2ncccc21,18.7% (inactive)
8,COc1cccc(NC(=O)CCc2nnc3ccc(N4CCC(C)CC4)nn23)c1,6.23% (inactive)
9,CCN(CC(=O)Nc1ccc(NC(C)=O)cc1)C(=O)C1CC(=O)N(Cc2ccc(C)cc2)C1 (stereo not drawn),-26.3% (inactive)
10,Cc1ccc(CN2CCN(/N=C/c3cccnc3)CC2)c(C)c1,-1.63% (inactive)
11,O=C(NCCC1=CCCCC1)c1ccc(-n2cncn2)cc1,-91.1% (inactive)
12,COc1cc2c(cc1OC)CN(C(=O)c1cc(S(=O)(=O)N3CCCCC3)ccc1Cl)CC2,20.3% (inactive)
13,O=C(NCCCN1CCOCC1)c1ccc2c(c1)N(Cc1cccc(F)c1)C(=O)c1ccccc1S2,13.8% (inactive)
14,COc1ccc(-c2nc(-c3ccccc3)no2)c(OC)c1,58.4% (active)
15,O=C(CCc1ccccc1Cl)Nc1ccc(S(=O)(=O)Nc2nccs2)cc1,7.38% (inactive)
16,O=C(Nc1cccc(-c2cscn2)c1)C1CCN(Cc2ccsc2)CC1,12.7% (inactive)
17,NC(=O)C1CCN(C(=O)c2ccc(F)c(S(=O)(=O)N3CCOCC3)c2)CC1,-40.7% (inactive)
18,COc1ccc(C(=O)C2CCCN(Cc3cccn3-c3ccccn3)C2)c(C)c1 (stereo not drawn),46.4% (inactive)
19,COc1ccc(-c2nc3n(c(=O)c2C#N)CCS3)c(OC)c1,1.98% (inactive)
20,CCOc1ccc(CN2CCC(n3nccc3NC(=O)C3CC3)CC2)cc1CO,20% (inactive)
21,CC(NC(=O)COC(=O)c1ccc2ccccc2n1)c1ccccc1 (stereo not drawn),-14.1% (inactive)
22,CC(C)c1ccc(Cc2nnc(NCCCO)[nH]c2=O)cc1,-3.05% (inactive)
23,CCN(CC)C(CNC(=O)CSc1nnnn1-c1cccc(F)c1)c1ccco1 (stereo not drawn),-4.51% (inactive)
24,Cc1ccc(C(C)C)cc1OCC(=O)Nc1ccccc1N1CCCC1,28.7% (inactive)
25,CS(=O)(=O)N(CC(=O)Nc1ccc(Cl)c(Cl)c1)C1CCCCC1,11.5% (inactive)
26,COc1ccccc1N1CCN(/N=C/c2ccc(O)cc2O)CC1,16.1% (inactive)
